Reference: PubChem BioAssay (NCI)
The panel holds about 83,000 compounds, 20% with a hit somewhere; the sample as a whole holds those more often.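 A percent growth of 40 corresponds to 60% growth inhibition; 0 means no net growth; -100 means all cells died. Active threshold: below 10.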 Calls of active or inactive are those of the source.

The molecules below were run on M14 melanoma (assay: NCI-60 one-dose screen, 48 h (100 = growth as untreated, 0 = no growth, -100 = all killed)). Details: 10 µM unless noted.
In the case of `COc1ccc(OC)c(N(CCN2C(=O)c3ccccc3C2=O)C(=O)CCl)c1`, the growth is reported as 84.2% (inactive).
With `O=C(NC1CCN(Cc2ccccc2)CC1)c1cc(C(=O)NC2CCN(Cc3ccccc3)CC2)cc(C(=O)NC2CCN(Cc3ccccc3)CC2)c1` the growth was 83.2% (inactive).
In the case of `CCOC(=O)c1c(Cl)c2c(n1Cc1ccccc1)-c1oncc1CCC2`, the growth is reported as 55.3% (inactive).
With `O=C(/C=C/c1ccccn1)c1ccc(OCc2nnc(-c3ccc(Cl)cc3)o2)cc1` the growth was 31.1% (inactive).
For `CSc1nc2c(c(=O)n1C)N=C1c3ccccc3C(=O)C1C(c1ccccc1)N2` (stereo not drawn), the growth was 62.2% (inactive).
With `CC/C=C\C[C@H](O)C/C=C1/C(=O)C=C[C@@H]1C/C=C\CCCC(=O)OCCS(=O)(=O)c1ccccc1` the growth was 27.5% (inactive).
`Cc1cc(Nc2ccc(OCc3ccccc3)cc2)nc2cc(O)ccc12` was tested, and the growth was 40.4% (inactive).
`CSc1nc2c(c(=O)[nH]1)N=C1c3ccccc3C(=O)C1C(c1ccc(F)cc1)N2` (stereo not drawn) was tested, and the growth was 43.4% (inactive).
In the case of `CCOc1ccccc1CN1CCc2nc3cc(C(C)(C)C)[nH]n3c(=O)c2C1`, the growth is reported as 91.6% (inactive).
`O=C(NC(=S)Nc1cccc(NC(=S)NC(=O)c2ccccc2)c1)c1ccccc1` was tested, and the growth was 73.5% (inactive).
For `CCOC(=O)c1c2c(n3cccc(Cl)c13)C(=O)c1ncccc1C2=O`, the growth was 22.6% (inactive).
In the case of `O=C(NN1C(=O)CSC1c1ccc(Cl)cc1)c1[nH]c2ccc(F)cc2c1-c1ccccc1` (stereo not drawn), the growth is reported as 57.3% (inactive).
With `COc1ccc(-n2c(C(O)c3ccccc3)nn(CN3CCOCC3)c2=S)cc1` (stereo not drawn) the growth was 95.2% (inactive).
`CCCC(=O)CC(C)=O.CCCC(=O)CC(C)=O.[Cu]` was tested, and the growth was 100% (inactive).
In the case of `COc1ccc(C2Nc3ncnc(N)c3N=C3c4ccccc4C(=O)C32)cc1` (stereo not drawn), the growth is reported as 94.8% (inactive).
`Nc1nc(N)c2c(n1)NC1(C=C(O)c3ccccc31)C1=C(N2)c2ccccc2C1=O` (stereo not drawn) was tested, and the growth was 105% (inactive).
For `CCOC(=O)c1cnc2ccc(Cl)cc2c1NCCCN(C)C`, the growth was 2.88% (active).
In the case of `CCCCCCc1cc2cc(-c3nc4ccccc4[nH]3)c(=Nc3ccccc3C)oc2cc1O`, the growth is reported as 9.12% (active).
For `OC(c1ccccc1)c1nnc(SCc2ccccc2)n1Cc1ccccc1` (stereo not drawn), the growth was 88% (inactive).
With `CC(=O)O[C@@H]1/C=C/C(=O)N[C@@H](C)CCC/C=C/[C@@H]2CCC[C@H]21` the growth was 103% (inactive).
With `COc1ccc(C2Nc3nc(OC)n(C)c(=O)c3N=C3c4ccccc4C(=O)C32)cc1` (stereo not drawn) the growth was 92.4% (inactive).
With `CN1CCN(c2nc(Nc3ccc(O)cc3)nc3ccccc23)CC1` the growth was 50.3% (inactive).
`COc1ccc(/C=C2\SC(=Nc3ccccc3)NC2=O)cc1` was tested, and the growth was -79.8% (active).
For `CCOC(=O)c1cc2c(n1Cc1cc(OC)c(OC)c(OC)c1)-c1oncc1CCC2`, the growth was 18% (inactive).
`Cn1c2c(c(=O)[nH]c1=O)NC1=C(C(=O)c3ccccc31)C1(C=C(O)c3ccccc31)N2` (stereo not drawn) was tested, and the growth was 96.8% (inactive).
`FC(F)(F)c1cccc(Nc2nc(-c3ccccc3)nc3ncccc23)c1` was tested, and the growth was -86.6% (active).
With `O=C(Nc1ccc(Cl)cc1)c1cc2ccccc2cc1OP(=O)(O)O` the growth was 31.9% (inactive).
For `COC(=O)/C(=C\c1c(-c2ccccc2)[nH]c2ccccc12)S(C)(=O)=O`, the growth was 14.9% (inactive).
With `Nc1ccc(C2c3ccccc3Oc3ccccc32)cc1` the growth was 107% (inactive).
For `N#CC(C#N)=Cc1c(-c2ccccc2)[nH]c2ccccc12`, the growth was 27.7% (inactive).
In the case of `CCCCc1ccc(NS(=O)(=O)c2cc3c4c(c2)CCN4C(=O)CC3)cc1`, the growth is reported as -12.8% (active).
For `O=C(CSc1ncccc1C(=O)O)Nc1ccc(Oc2ccccc2)cc1`, the growth was 98.7% (inactive).
With `N#C/C(=C\c1c(-c2ccccc2)[nH]c2ccccc12)C(=O)c1ccccc1` the growth was 37.6% (inactive).
In the case of `O=C1/C=C/[C@@H](O)[C@@H]2C[C@@H](O)C[C@H]2/C=C/CCCCO1`, the growth is reported as 30.2% (inactive).
`CCCC(c1nnnn1C1CCCCC1)N1CCN(C(=O)c2ccco2)CC1` (stereo not drawn) was tested, and the growth was 30.5% (inactive).
In the case of `Nc1nc(Nc2cccc(F)c2)nc2ccccc12`, the growth is reported as 22.9% (inactive).
`CC(C)(C)c1ccc(C2CC(=O)C3=C(C2)Nc2ccccc2N(C(=O)c2ccccc2Cl)C3c2ccc(F)cc2)cc1` (stereo not drawn) was tested, and the growth was 5.11% (active).
With `O=CCCCC(O)C=O` (stereo not drawn) the growth was 105% (inactive).
In the case of `CN(O)c1nc(N(C)O)nc(N2CCOCC2)n1`, the growth is reported as 16% (inactive).

These molecules were tested on HCT-15 colon in the same assay as above. Details: 10 µM unless noted.
For `COc1ccc(OC)c(N(CCN2C(=O)c3ccccc3C2=O)C(=O)CCl)c1`, the growth was 80.3% (inactive).
`O=C(NC1CCN(Cc2ccccc2)CC1)c1cc(C(=O)NC2CCN(Cc3ccccc3)CC2)cc(C(=O)NC2CCN(Cc3ccccc3)CC2)c1` was tested, and the growth was 78.2% (inactive).
With `CCOC(=O)c1c(Cl)c2c(n1Cc1ccccc1)-c1oncc1CCC2` the growth was 36.1% (inactive).
For `O=C(/C=C/c1ccccn1)c1ccc(OCc2nnc(-c3ccc(Cl)cc3)o2)cc1`, the growth was 18.9% (inactive).
In the case of `CSc1nc2c(c(=O)n1C)N=C1c3ccccc3C(=O)C1C(c1ccccc1)N2` (stereo not drawn), the growth is reported as 62.4% (inactive).
For `CC/C=C\C[C@H](O)C/C=C1/C(=O)C=C[C@@H]1C/C=C\CCCC(=O)OCCS(=O)(=O)c1ccccc1`, the growth was 62% (inactive).
In the case of `Cc1cc(Nc2ccc(OCc3ccccc3)cc2)nc2cc(O)ccc12`, the growth is reported as 16.9% (inactive).
With `CSc1nc2c(c(=O)[nH]1)N=C1c3ccccc3C(=O)C1C(c1ccc(F)cc1)N2` (stereo not drawn) the growth was 46.1% (inactive).
With `CCOc1ccccc1CN1CCc2nc3cc(C(C)(C)C)[nH]n3c(=O)c2C1` the growth was 97.4% (inactive).
With `O=C(NC(=S)Nc1cccc(NC(=S)NC(=O)c2ccccc2)c1)c1ccccc1` the growth was 73.5% (inactive).
With `CCOC(=O)c1c2c(n3cccc(Cl)c13)C(=O)c1ncccc1C2=O` the growth was 25.6% (inactive).
In the case of `O=C(NN1C(=O)CSC1c1ccc(Cl)cc1)c1[nH]c2ccc(F)cc2c1-c1ccccc1` (stereo not drawn), the growth is reported as 55.7% (inactive).
With `COc1ccc(-n2c(C(O)c3ccccc3)nn(CN3CCOCC3)c2=S)cc1` (stereo not drawn) the growth was 113% (inactive).
`CCCC(=O)CC(C)=O.CCCC(=O)CC(C)=O.[Cu]` was tested, and the growth was 105% (inactive).
For `COc1ccc(C2Nc3ncnc(N)c3N=C3c4ccccc4C(=O)C32)cc1` (stereo not drawn), the growth was 89.4% (inactive).
With `Nc1nc(N)c2c(n1)NC1(C=C(O)c3ccccc31)C1=C(N2)c2ccccc2C1=O` (stereo not drawn) the growth was 112% (inactive).
With `CCOC(=O)c1cnc2ccc(Cl)cc2c1NCCCN(C)C` the growth was 26.2% (inactive).
`CCCCCCc1cc2cc(-c3nc4ccccc4[nH]3)c(=Nc3ccccc3C)oc2cc1O` was tested, and the growth was 31.2% (inactive).
`OC(c1ccccc1)c1nnc(SCc2ccccc2)n1Cc1ccccc1` (stereo not drawn) was tested, and the growth was 88.9% (inactive).
In the case of `CC(=O)O[C@@H]1/C=C/C(=O)N[C@@H](C)CCC/C=C/[C@@H]2CCC[C@H]21`, the growth is reported as 114% (inactive).
`COc1ccc(C2Nc3nc(OC)n(C)c(=O)c3N=C3c4ccccc4C(=O)C32)cc1` (stereo not drawn) was tested, and the growth was 88.3% (inactive).
With `CN1CCN(c2nc(Nc3ccc(O)cc3)nc3ccccc23)CC1` the growth was 32.5% (inactive).
In the case of `COc1ccc(/C=C2\SC(=Nc3ccccc3)NC2=O)cc1`, the growth is reported as -44.5% (active).
In the case of `CCOC(=O)c1cc2c(n1Cc1cc(OC)c(OC)c(OC)c1)-c1oncc1CCC2`, the growth is reported as 16.9% (inactive).
For `Cn1c2c(c(=O)[nH]c1=O)NC1=C(C(=O)c3ccccc31)C1(C=C(O)c3ccccc31)N2` (stereo not drawn), the growth was 96.9% (inactive).
`FC(F)(F)c1cccc(Nc2nc(-c3ccccc3)nc3ncccc23)c1` was tested, and the growth was 17.6% (inactive).
In the case of `O=C(Nc1ccc(Cl)cc1)c1cc2ccccc2cc1OP(=O)(O)O`, the growth is reported as 23.2% (inactive).
`COC(=O)/C(=C\c1c(-c2ccccc2)[nH]c2ccccc12)S(C)(=O)=O` was tested, and the growth was 34.5% (inactive).
With `Nc1ccc(C2c3ccccc3Oc3ccccc32)cc1` the growth was 99.2% (inactive).
In the case of `N#CC(C#N)=Cc1c(-c2ccccc2)[nH]c2ccccc12`, the growth is reported as 35.3% (inactive).
With `CCCCc1ccc(NS(=O)(=O)c2cc3c4c(c2)CCN4C(=O)CC3)cc1` the growth was 32.6% (inactive).
For `O=C(CSc1ncccc1C(=O)O)Nc1ccc(Oc2ccccc2)cc1`, the growth was 104% (inactive).
`N#C/C(=C\c1c(-c2ccccc2)[nH]c2ccccc12)C(=O)c1ccccc1` was tested, and the growth was 42.1% (inactive).
`O=C1/C=C/[C@@H](O)[C@@H]2C[C@@H](O)C[C@H]2/C=C/CCCCO1` was tested, and the growth was 19.8% (inactive).
For `CCCC(c1nnnn1C1CCCCC1)N1CCN(C(=O)c2ccco2)CC1` (stereo not drawn), the growth was 45.5% (inactive).
For `Nc1nc(Nc2cccc(F)c2)nc2ccccc12`, the growth was 33.4% (inactive).
`CC(C)(C)c1ccc(C2CC(=O)C3=C(C2)Nc2ccccc2N(C(=O)c2ccccc2Cl)C3c2ccc(F)cc2)cc1` (stereo not drawn) was tested, and the growth was 19.3% (inactive).
In the case of `O=CCCCC(O)C=O` (stereo not drawn), the growth is reported as 108% (inactive).
With `CN(O)c1nc(N(C)O)nc(N2CCOCC2)n1` the growth was 22.5% (inactive).
